Assay results reported in PubChem BioAssay.

What was measured:
[1] = target: Tumor necrosis factor receptor superfamily member 10B (Homo sapiens) (UniProt O14763); experiment: caspase-8 TRAIL sensitization, hit retest, confirmation, cell-based, NB7+caspase-8, with/without TRAIL, luminescence panel (AID 651596); details: NB7 neuroblastoma + caspase-8, TRAIL sensitization, luminescence viability, with TRAIL, mean of runs, at 10 µM, stronger effect = higher value
[2] = as above; details: NB7 neuroblastoma + caspase-8, without TRAIL, luminescence viability, without TRAIL, mean of runs, at 10 µM
[3] = inhibitors of PAF-induced NFkB signaling in CF airway cells, dose response, cell-based, uHTS hits, panel, cytotoxicity readout (AID 624344); details: CF bronchial epithelial cells, PAF-induced NFkB reporter inhibition, with PAF, run 1; at 79 µM (top of the series)
[4] = as above; details: CF bronchial epithelial cells, PAF-induced NFkB reporter inhibition, with PAF, run 2; at 79 µM (top of the series)

Tumor necrosis factor receptor superfamily member 10B (Homo sapiens), sequence (O14763 whole entry, looked up): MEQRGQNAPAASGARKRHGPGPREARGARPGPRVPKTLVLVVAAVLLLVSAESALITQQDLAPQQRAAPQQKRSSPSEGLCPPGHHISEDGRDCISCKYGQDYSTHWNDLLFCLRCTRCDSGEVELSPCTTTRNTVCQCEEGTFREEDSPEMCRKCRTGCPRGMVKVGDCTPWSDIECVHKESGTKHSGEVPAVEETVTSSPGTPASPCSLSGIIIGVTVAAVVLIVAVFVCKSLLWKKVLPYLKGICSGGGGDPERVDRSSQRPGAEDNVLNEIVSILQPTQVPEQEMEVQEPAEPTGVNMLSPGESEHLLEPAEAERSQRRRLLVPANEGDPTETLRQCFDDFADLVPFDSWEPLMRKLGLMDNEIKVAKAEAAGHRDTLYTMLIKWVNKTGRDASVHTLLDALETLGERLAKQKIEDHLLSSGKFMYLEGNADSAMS

Q: Which activity [1] does the source give for COC(=O)C12OCC34C(CC5C(C)=C(O)C(=O)CC5(C)C3C(O)C1O)OC(=O)C(OC(=O)/C=C(\C)C(C)C)C24 (stereo not drawn) here?
A: 94.8%

Q: And the activity [2]?
A: 97.5%

Q: Which activity [1] does the source give for CC(=O)OC[C@]12CCC(C)=C[C@H]1O[C@@H]1[C@H](O)[C@@H](OC(C)=O)[C@@]2(C)[C@]12CO2 here?
A: 95.1%

Q: And the activity [2]?
A: 97.4%

Q: Which inhibition [3] does the source give for O=c1[nH]c2ccccc2n1C1CCN(C(c2cc3ccccc3o2)c2nnnn2-c2ccc3c(c2)OCCO3)CC1 (stereo not drawn) here?
A: 103%

Q: What about the inhibition [4] of the same molecule?
A: 104%

Q: What about the activity [1] of the same molecule?
A: 81.4%

Q: And the activity [2]?
A: 83.5%
